This is an account of results in PubChem BioAssay (EPA / NIEHS).

Details in all cases: actives raise or lower the signal
Experiment [1] is described as follows: CEETOX_H295R_OHPREG_noMTC: CeeTox H295R High-throughput Steroidogenesis Assay for OH-Pregnenolone (OHPREG), maximum tolerated concentration (MTC) filtered results only (AID 2283912). An outline of the steps:
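Steroidogenesis in H295R cells (OECD 456, modified): after 48 h forskolin priming and 48 h chemical treatment, secreted 17alpha-hydroxypregnenolone is measured by HPLC-MS/MS. Activity is fitted in both directions against DMSO; concentrations are not filtered by MTT-based MTC.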

Experiment [2] is described as follows: CEETOX_H295R_OHPROG_noMTC: CeeTox H295R High-throughput Steroidogenesis Assay for OH-Progesterone (OHPROG), maximum tolerated concentration (MTC) filtered results only (AID 2283914). The essentials: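 Forskolin 10 uM, 48 h prestim → test cmpd in DMSO (0.1% final), 48 h → medium MTBE extraction → LC-MS/MS quant of 17alpha-OH-progesterone. Bidirectional fit vs DMSO; no MTT-based MTC filtering.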

A short description of experiment [3]: CEETOX_H295R_ANDR_noMTC: CeeTox H295R High-throughput Steroidogenesis Assay for Androstenedione (ANDR), maximum tolerated concentration (MTC) filtered results only (AID 2283915). The essentials:
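H295R cells, passage 10 or below, prestimulated 48 h with 10 uM forskolin, then exposed 48 h to chemical in 0.1% DMSO. Medium androstenedione extracted with MTBE, quantified by HPLC-MS/MS; concentrations not MTC-filtered; bidirectional fit versus DMSO.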

A short description of experiment [4]: CEETOX_H295R_CORTISOL_noMTC: CeeTox H295R High-throughput Steroidogenesis Assay for Cortisol, maximum tolerated concentration (MTC) filtered results only (AID 2283916). As to the method: (§1) CEETOX_H295R is a cell-based, multiplexed-readout assay that uses H295R, a human adrenal gland cell line, with measurements taken at 48 hours after chemical dosing in a 96-well plate.CEETOX_H295R_CORTISOL_noMTC is one of 12 assay component(s) measured or calculated from the CEETOX_H295R assay (11 hormones and 1 viability assay). It is designed to make measurements of hormone induction, a form of inducible reporter, as detected with absorbance signals by HPLC-MS-MS technology. The concentrations for these components have not been pre-filtered for the maximum tolerated concentration (MTC) based on the MTT assay (_noMTC).Data from the assay component CEETOX_H295R_CORTISOL_noMTC was analyzed into 1 assay endpoint. This assay endpoint, CEETOX_H295R_CORTISOL_noMTC, was analyzed with bidirectional fitting relative to DMSO as the negative control and baseline of activity. […]
(§2) Cell culture and media preparation procedures were conducted in accordance with OECD Test No. 456 guidelines, with minor modifications. […] For steroid quantification, media samples were shipped to OpAns, LLC (Durham, NC) on dry ice, and samples were thawed to room temperature prior to liquid-liquid extraction. […] Steroid hormones were separated by HPLC, eluted using a reverse phase C18 gradient with electrospray positive ionization, followed by quantification by tandem mass spectrometry (MS/MS). […]

Experiment [5] is described as follows: CEETOX_H295R_CORTIC_noMTC: CeeTox H295R High-throughput Steroidogenesis Assay for Corticosterone (CORTIC), maximum tolerated concentration (MTC) filtered results only (AID 2283917). An outline of the steps: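 Following OECD 456 with minor changes, H295R cultures received 10 uM forskolin for 48 h, then test chemical at 0.1% DMSO for 48 h. Media steroids were extracted and measured by LC-MS/MS.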

The nature of experiment [6]: CEETOX_H295R_DOC_noMTC: CeeTox H295R High-throughput Steroidogenesis Assay for DOC, maximum tolerated concentration (MTC) filtered results only (AID 2283918). As to the method:
as §1, with “plate.CEETOX_H295R_DOC_noMTC” for “plate.CEETOX_H295R_CORTISOL_noMTC”, “CEETOX_H295R_DOC_noMTC” for “CEETOX_H295R_CORTISOL_noMTC”, “CEETOX_H295R_DOC_noMTC,” for “CEETOX_H295R_CORTISOL_noMTC,”
as §2

The nature of experiment [7]: CEETOX_H295R_ESTRADIOL_noMTC: CeeTox H295R High-throughput Steroidogenesis Assay for Estradiol, maximum tolerated concentration (MTC) filtered results only (AID 2283919). An outline of the steps: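 H295R human adrenal cells pre-stimulated 48 h with 10 uM forskolin, then exposed 48 h to chemical (0.1% DMSO final). Estradiol in medium measured by HPLC-MS/MS after MTBE extraction and dansyl derivatization; bidirectional fit versus DMSO, concentrations not MTT-filtered.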

Experiment [8] can be described thus: CEETOX_H295R_PROG_noMTC: CeeTox H295R High-throughput Steroidogenesis Assay for Progesterone (PROG), maximum tolerated concentration (MTC) filtered results only (AID 2283920). An outline of the steps: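 H295R cells; forskolin 10 uM x 48 h prestim; test cpd 48 h, 0.1% DMSO final; media progesterone via LC-MS/MS; bidirectional fit vs DMSO; no MTT-based MTC filter applied.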

Experiment [9] is described as follows: CEETOX_H295R_ESTRONE_noMTC: CeeTox H295R High-throughput Steroidogenesis Assay for Estrone, maximum tolerated concentration (MTC) filtered results only (AID 2283921). The essentials:
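H295R cells prestimulated 48 h with 10 uM forskolin, then exposed 48 h to chemical in 0.1% DMSO; medium estrone measured by HPLC-MS/MS after MTBE extraction and dansyl derivatization, fitted bidirectionally versus DMSO without MTT-based MTC filtering.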

A short description of experiment [10]: CEETOX_H295R_TESTO_noMTC: CeeTox H295R High-throughput Steroidogenesis Assay for Testosterone (TESTO), maximum tolerated concentration (MTC) filtered results only (AID 2283924). The essentials:
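H295R cells prestimulated 48 h with 10 uM forskolin, then exposed 48 h to chemicals in 0.1% DMSO final. Testosterone in medium quantified by MTBE extraction and HPLC-MS/MS; bidirectional fit versus DMSO, concentrations […] filtered by MTT-based maximum tolerated concentration.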

Active and inactive are the calls of the source. The calls were made as follows: active = hit-call score of the fitted dose curve at least 0.9, where 1 is the maximum; inactive = score below 0.9.

For the molecule `CC(C)(C)c1cc(CCC(=O)NCCCCCCNC(=O)CCc2cc(C(C)(C)C)c(O)c(C(C)(C)C)c2)cc(C(C)(C)C)c1O`, the outcome in [1], in experiment [3], in experiment [4], in [5], in experiment [6] and in [7] was inactive. For the same molecule, the call in experiment [9] and in experiment [10] was inactive. Moreover, the figures for the concentration at half-maximal activity (AC50) in experiment [2] and in experiment [8] were 203 nM (active) and 452 nM (active), respectively.

On to `Nc1c(Br)cc([N+](=O)[O-])cc1Br`, for which the molecule was called inactive in [1], in experiment [4], in [5], in [6], in [7] and in experiment [8]. In addition, in experiment [9], the outcome was inactive. Moreover, in experiment [2], the concentration at half-maximal activity (AC50) is 20700 nM (active).
